Experimental data reported in PubChem BioAssay AID463173 (ICCB-Longwood Screening Facility, Harvard Medical School, 2010).
Hit rate of the full screen: of about 52,000 compounds, about 4,300 (8.3%) were called active. This is one part of a sample in which actives are shown more often than they occur. Unmarked numbers belong to inactive results. Cut-off read from the data, not from the text of the source: active = survival mostly below about 52% (no sharp cut-off); inactive = mostly above about 56%.

system: DeltatarO mutant; assay: growth inhibition of S. aureus wild type versus tarO mutant, primary screen, teichoic acid synthesis inhibitors, RN4220, OD600 (AID 463173); settings: OD600, 18 h, hits give low values, concentration not given here

Q: Cc1ccc(NC(=O)CN2C(=O)CN=C(c3ccccc3)c3ccccc32)cc1Cl was tested. Which survival did it give?
A: Its survival is 122%.

Q: With Cc1cccc(-n2nc(C)c3c2NC(=O)CSC3c2ccccc2Cl)c1 (stereo not drawn) as the compound, how does the survival read?
A: The survival was 43% (active).

Q: For Cc1cccc(-n2c(/C=C/c3cccc4ccccc34)nc3ccccc3c2=O)c1, which survival is on record?
A: The survival was 94%.

Q: Which survival does the source give for Cc1ccc(-n2c(/C=C/c3ccc(Br)s3)nc3ccccc3c2=O)cc1 here?
A: The survival was 85%.

Q: COc1ccccc1CN1CCN(C(=O)COc2cccc(C)c2)CC1 was tested. Which survival did it give?
A: The survival was 162%.

Q: Which survival does the source give for CCCC12CN3CC(CCC)(CN(C1)C3c1ccccn1)C2=O (stereo not drawn) here?
A: The survival was 84%.

Q: For COc1cccc(NC(=O)Cn2cc(C(=O)c3ccccc3)c3ccccc32)c1, which survival is on record?
A: The survival was 47%.

Q: For CCc1ccc(-n2nc(C)c3c2NC(=O)CSC3c2ccc(OC)cc2OC)cc1 (stereo not drawn), which survival is on record?
A: Its survival is 60%.

Q: For CN1CCN(Cc2cn3ccccc3n2)CC1, which survival is on record?
A: The survival was 104%.

Q: With COc1cc(C(c2c(O)c3ccccc3oc2=O)c2c(C)n(C)n(-c3ccccc3)c2=O)ccc1O (stereo not drawn) as the compound, how does the survival read?
A: The survival was 53%.

Q: Which survival does the source give for CCCOc1ccc(C2SCC(=O)Nc3c2c(C)nn3-c2cccc(C)c2)cc1OC (stereo not drawn) here?
A: The survival was 41% (active).

Q: How did the survival turn out when COc1ccc2c(c1OC)C(=O)OC2C1c2cc3c(cc2CCN1C)OCO3 (stereo not drawn) was run?
A: Its survival is 69%.

Q: With CCN1CCN(Cc2nnnn2C(C)(C)C)CC1 as the compound, how does the survival read?
A: Its survival is 100%.

Q: Cc1ccc(C(C)(C)C)c(OCC(=O)Nc2ccc(Cl)cc2C(=O)c2ccccc2)c1 was tested. Which survival did it give?
A: Its survival is 66%.

Q: Nc1c(C(=O)Nc2ccc(Cl)c(C(F)(F)F)c2)sc2nc3c(cc12)N1CCC3CC1 was tested. Which survival did it give?
A: Its survival is 4% (active).

Q: With Cc1ccccc1-n1c(/C=C/c2ccc(O)cc2)nc2ccccc2c1=O as the compound, how does the survival read?
A: The survival was 35% (active).

Q: Which survival does the source give for O=C(Nc1ccc(Cl)cc1C(=O)c1ccccc1)c1cc(Cl)cc(Cl)c1 here?
A: The survival was 150%.

Q: How did the survival turn out when CN1CCN(c2csc3ccc(F)cc3c2=O)CC1 was run?
A: The survival was 98%.

Q: Cc1ccccc1-n1nc(C)c2c1NC(=O)CSC2c1ccccc1C(F)(F)F (stereo not drawn) was tested. Which survival did it give?
A: The survival was 39% (active).

Q: O=C1NC(=O)C(=Cc2ccc(N3CCOCC3)cc2)C(=O)N1 was tested. Which survival did it give?
A: Its survival is 80%.

Q: With Cc1cccc(-c2nc(CN3C(=O)CN=C(c4ccccc4)c4ccccc43)c(C)o2)c1 as the compound, how does the survival read?
A: The survival was -2% (active).

Q: For CC(c1ccccc1)n1cncc1C(=O)N1CCCC1=O (stereo not drawn), which survival is on record?
A: Its survival is 87%.

Q: CC(=O)c1ccc(NC(=O)c2sc3nc4c(cc3c2N)N2CCC4CC2)cc1 was tested. Which survival did it give?
A: The survival was 98%.

Q: CCOC(=O)c1ccc(NC(=O)c2sc3nc4c(cc3c2N)N2CCC4CC2)cc1 was tested. Which survival did it give?
A: The survival was 68%.

Q: For COc1ccc(-n2c(/C=C\c3ccccc3F)nc3ccccc3c2=O)cc1OC, which survival is on record?
A: Its survival is 89%.

Q: With N#Cc1cc2c(nc1SCC(=O)Nc1cccc(C(F)(F)F)c1)C1CCN2CC1 as the compound, how does the survival read?
A: The survival was 4% (active).

Q: How did the survival turn out when Cc1oc(-c2ccc(Cl)cc2)nc1CN1C(=O)CN=C(c2ccccc2)c2ccccc21 was run?
A: Its survival is 49%.

Q: For Cc1ccc(-n2c(/C=C/c3ccccc3)nc3ccccc3c2=O)cc1Cl, which survival is on record?
A: The survival was 68%.

Q: Which survival does the source give for COc1ccc(OCC(=O)N2CCN(CCc3ccncc3)CC2)cc1 here?
A: The survival was 82%.

Q: For CCc1cccc(NC(=O)CN2C(=O)CN=C(c3ccccc3F)c3cc(Cl)ccc32)c1, which survival is on record?
A: Its survival is 94%.

Q: How did the survival turn out when CC(C)OC12Oc3ccccc3C=C1N1CCC2CC1 (stereo not drawn) was run?
A: Its survival is 80%.

Q: Which survival does the source give for Cc1cccc(Cn2cccc(C(=O)Nc3cc(C)on3)c2=O)c1 here?
A: The survival was 73%.

Q: With O=S1(=O)N(Cc2ccccc2)CCCN1Cc1cccc(Cl)c1 as the compound, how does the survival read?
A: The survival was 71%.
